# Assay outcomes deposited in PubChem by National Center for Advancing Translational Sciences (NCATS).
# JMJD2A Tudor inh = qHTS Assay for Inhibitors of JMJD2A-Tudor Domain; AID 504339, 2011; actives 4.4% (n = 390,000); Potency, µM (highest dose often 114 µM), for inactives: top-dose activity change, negative = inhibition, hits mostly inhibitors; AlphaScreen JMJD2A-Tudor / H3K4me3 peptide binding; Lysine-specific demethylase 4A (Homo sapiens), O75164; further: on the % scale 0 is the no-effect control and ±100 the full control effect; nearly all actives have a fitted effect of over 50% in size
# G9a inh = qHTS Assay for Inhibitors of Histone Lysine Methyltransferase G9a | Histone-lysine N-methyltransferase EHMT2 (Homo sapiens), Q96KQ7 | Potency, µM (series often up to 102 µM), inactives show top-dose activity, negative = inhibition, usual class: inhibitors | G9a H3K9 monomethylation, AlphaScreen, 2 h | AID 504332, 2011 | actives 8.8% (n = 350,000); further: on the % scale 0 is the no-effect control and ±100 the full control effect; nearly all actives have a fitted effect of over 75% in size
#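 Enzyme 20 nM + cpd, 15 min RT; add b-H3K9 pep 500 nM / SAM 20 uM; 2 h RT; anti-H3K9me1 Ab 0.5 ug/mL + SA donor / anti-rabbit acceptor beads 20 ug/mL each, 10 min; AlphaScreen read.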
# L3MBTL1 inh = qHTS Assay for the Inhibitors of L3MBTL1; Lethal(3)malignant brain tumor-like protein 1 (Homo sapiens), Q9Y468; AlphaScreen L3MBTL1–H3K9me1 peptide binding; Potency, µM (series often up to 57.1 µM), for the others: at the highest dose activity, negative = inhibition, hits mostly inhibitors; actives 0.66% (n = 230,000); AID 485360, 2010; further: on the % scale 0 is the no-effect control and ±100 the full control effect; nearly all actives have a fitted effect of over 60% in size
# Target sequence (Q9Y468 whole entry, looked up): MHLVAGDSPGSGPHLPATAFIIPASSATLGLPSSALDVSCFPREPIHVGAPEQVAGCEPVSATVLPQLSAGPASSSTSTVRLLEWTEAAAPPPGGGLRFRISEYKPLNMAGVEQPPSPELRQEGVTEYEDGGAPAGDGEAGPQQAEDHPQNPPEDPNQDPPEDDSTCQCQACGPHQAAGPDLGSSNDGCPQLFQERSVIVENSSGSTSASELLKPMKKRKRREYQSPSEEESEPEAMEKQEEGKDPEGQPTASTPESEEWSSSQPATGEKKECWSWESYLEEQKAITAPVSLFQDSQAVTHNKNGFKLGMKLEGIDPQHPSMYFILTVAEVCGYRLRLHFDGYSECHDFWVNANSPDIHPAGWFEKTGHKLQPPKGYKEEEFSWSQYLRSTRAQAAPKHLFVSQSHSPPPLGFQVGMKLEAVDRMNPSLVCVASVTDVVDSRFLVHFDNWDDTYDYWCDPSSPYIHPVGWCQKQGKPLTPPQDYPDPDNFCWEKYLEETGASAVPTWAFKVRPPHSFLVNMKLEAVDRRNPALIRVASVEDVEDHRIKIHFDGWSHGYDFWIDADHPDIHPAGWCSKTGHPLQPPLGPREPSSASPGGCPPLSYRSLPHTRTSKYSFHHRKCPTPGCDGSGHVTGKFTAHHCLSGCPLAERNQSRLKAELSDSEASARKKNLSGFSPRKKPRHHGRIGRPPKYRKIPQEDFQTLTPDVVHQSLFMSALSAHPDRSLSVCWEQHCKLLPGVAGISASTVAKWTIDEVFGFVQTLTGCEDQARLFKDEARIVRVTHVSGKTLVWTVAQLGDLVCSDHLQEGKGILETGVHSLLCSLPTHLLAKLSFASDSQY
#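 AlphaScreen assay: L3MBTL1 (50 nM final) was preincubated 30 min at room temperature with biotinylated H3(1-15)K9me1 peptide (75 nM final), then 30 min with library compounds; streptavidin donor and nickel chelate acceptor beads (10 ug/mL final) added, 30 min dark.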
# HP1b binding inh = HTS for Inhibitors of HP1-beta Chromodomain Interactions with Methylated Histone Tails; Chromobox protein homolog 1 (Homo sapiens), P83916; AlphaScreen HP1-beta / biotin-H3K9me3 peptide binding; Potency, µM (titrated, usually from 114 µM), for the others: top-dose activity change, negative = inhibition, usual class: inhibitors; actives 0.56% (n = 390,000); AID 540317, 2011; further: nearly all actives have a fitted effect of over 70% in size
#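 Compound inhibition of the preformed complex between 50 nM HP1-beta and 50 nM biotinylated H3K9me3 peptide was read by AlphaScreen. Buffer was PBS pH 7.4 with 0.01% Tween-20. Incubations ran 30 min at room temperature, with 10 ug/mL donor/acceptor beads.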
# GLS inh = qHTS for Inhibitors of Glutaminase (GLS); AID 624170, 2012; Potency, µM (doses to about 45.5 µM), without a hit: at the top dose activity change, negative = inhibition, hits mostly inhibitors; actives 0.21% (n = 410,000); Glutaminase kidney isoform, mitochondrial (Homo sapiens), O94925; GLS enzymatic activity, qHTS titration; further: on the % scale 0 is the no-effect control and ±100 the full control effect
#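 Glutamate formation by hKGA was monitored fluorometrically using coupled glutamate oxidase, HRP and Amplex Red. Substrate was added as 1 mM L-glutamine solution; incubation was 30 min at RT after an initial read.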
# BAZ2B block = qHTS Assay for Inhibitors of BAZ2B | Bromodomain adjacent to zinc finger domain protein 2B (Homo sapiens), Q9UIF8 | Potency, µM (series often up to 114 µM), for inactives: at the top dose activity change, negative = inhibition, hits mostly inhibitors | AlphaScreen BAZ2B-H3K14Ac peptide displacement | actives 4.4% (n = 360,000) | AID 504333, 2011; further: on the % scale 0 is the no-effect control and ±100 the full control effect; nearly all actives have a fitted effect of over 60% in size
#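 Inhibition is scored as reduced AlphaScreen emission. The BAZ2B/b-H3(5-23)K14Ac complex (50 nM each) in PBS pH 7.4, 0.01% Tween-20 meets compound (up to 110 uM) for 30 min at RT before bead addition.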
# * marks the source's active call; other numbers are inactive results; u = inconclusive; x = no result shown; [ ] = remark or other dose. Sampled rows, rich in hits. Any-hit rate of the full collection: about 10%. The call rests on the fitted dose curve; in most records, active means well fitted curve in the direction sought with a large enough effect; inconclusive means small, poorly fitted or top-dose-only effect, or another doubt; inactive means no such curve, though single readings can be large; an effect the other way counts as inactive or inconclusive. Potency means the concentration at half of the fitted maximal effect.
SMILES,JMJD2A Tudor inh,G9a inh,L3MBTL1 inh,HP1b binding inh,GLS inh,BAZ2B block
COc1ccc(S(=O)(=O)N(CC(=O)NCCc2ccccc2)c2ccc(Cl)cc2)cc1,-20.8%,15.8µM*,x,-8.0%,-10.9%,-3.1%
O=C(OCC1OC(n2cc(Br)c(=O)[nH]c2=O)C(Br)C1O)c1ccccc1 (stereo not given),2.0%,-12.0%,x,36.7%,4.4%,8.3%
O=C(O)c1cccc(CN2C(=O)SC(Nc3ccccc3)C2=O)c1 (stereo not given),-10.6%,u,-1.7%,50.4%,20.3%,2.4%
Cc1ccc(NC(=O)CCC(=O)N2Cc3ccccc3Oc3ncccc32)cc1F,-21.7%,10.6%[59 µM],x,15.8%,21.2%,-0.4%[57.1 µM]
Cc1ccc(NC(=O)CN2C(=O)c3cccnc3Sc3ccccc32)cc1C,-10.3%,15.0%[59 µM],x,17.4%,-8.4%,-3.9%
COc1ccc2c(-c3ccccc3)cc(N3CCOCC3)nc2c1,1.26µM*,2.24µM*,x,25.1µM*,0.8%,25.1µM*
C=CCN1C(=O)/C(=C2/Sc3ccccc3N2CCCS(=O)(=O)O)SC1=S,6.2%[11.4 µM],39.8µM*,u,u,u,u
CCc1ccc(Nc2n[n+](-c3ccccc3)c(-c3ccc(OCc4ccccc4)cc3)s2)cc1,-26.9%,u,-5.6%,20.6%,-0.8%,50.1µM*
COCc1cc(C)nc2sc3c(c12)NC(c1ccc(O)cc1)N(c1ccc(C)cc1)C3=O (stereo not given),-14.2%,35.8%[59 µM],x,41.1%,7.1%,11.5%
O=C(c1csnn1)N1CCC2(CC1)CCN(C(c1ccccc1)c1ccccc1)CC2,x,1.4%[12.7 µM],x,x,x,x
C[N+](C)(C)CCN(Cc1ccc(Cl)cc1)c1ccccn1,-35.4%,10.9%[59 µM],2.4%,22.6%,14.1%,50.1µM*
Nc1nc(-c2ccc3c(c2)OCCO3)cs1,-34.8%,u,-0.2%,0.1%,17.3%,x
CCCCN(C)CC(O)Cn1cc(/C=C/C(=O)c2ccc(C)cc2)c2ccccc21 (stereo not given),50.1µM*,-38.3%[59 µM],x,-0.2%,10.9%,u
Clc1cccc(CSc2nnc([C@@H]3CCCN3)o2)c1,-19.1%[57.1 µM],16.0%[0.501 µM],-7.3%,62.6%,1.1%,79.4µM*
Cc1cc(C)cc(N2CC(c3nc(-c4ccccc4C)no3)CC2=O)c1 (stereo not given),23.0%,25.3%[59 µM],x,76.3%,-11.5%,4.7%
O=C(Nc1nc2ccccc2[nH]1)c1cccc(Cl)c1,-15.3%,x,-6.0%,34.2%,-4.8%,0.0%
CCNS(=O)(=O)c1ccc(NC(=O)c2ccc(Cn3cc([N+](=O)[O-])cn3)o2)cc1,-9.7%,50.1µM*,x,0.6%,13.7%,16.2%
Nc1ccc(-n2nncc2-c2ccc(Cl)cc2)cc1,u,7.08µM*,x,-3.7%,-2.8%,-7.3%
Cc1ccc(-n2c(CC#N)n[nH]c2=S)c(C)c1,20µM*,22.4µM*,x,39.3%,-0.7%,-17.7%
CCOc1ccccc1C1C2C(=O)N(c3ccccc3)C(=O)C2ON1c1ccccc1 (stereo not given),-17.9%,u,-1.2%,37.8%,5.9%,x
CNC(=O)c1nc(C)n(-c2ccc(Cl)cc2Cl)n1,10µM*,4.0%,-6.7%,-11.2%,u,-5.1%
O=C(Cn1cc(SCc2ccccc2F)c2ccccc21)N1CCCCCC1,4.8%,-1.4%[59 µM],x,50.1%,-6.1%,-3.1%
Cc1nnc(NC(=O)c2ccc(S(=O)(=O)N3CC(C)CC(C)C3)cc2)o1 (stereo not given),u,7.7%,x,30.4%,2.1%,u
